Measurements taken from publication PMC4336329 (PLoS ONE, 2015).
Hit rate of the full screen: of about 310,000 compounds, about 14,000 (4.5%) showed an effect of 50% or more. Effects have a minus sign here. Shown is part of a subset that was picked to be rich in strong results.

Molecular target: human ether-à-go-go-related gene (hERG) potassium channel (human, UniProt Q12809)
Test: primary screen, population patch clamp on CHO cells stably expressing hERG; higher = less effect of the substance
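Also: peak tail current of the secondary pulse compared with the same well before compound.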

human ether-à-go-go-related gene (hERG) potassium channel, sequence (Q12809 whole entry, looked up): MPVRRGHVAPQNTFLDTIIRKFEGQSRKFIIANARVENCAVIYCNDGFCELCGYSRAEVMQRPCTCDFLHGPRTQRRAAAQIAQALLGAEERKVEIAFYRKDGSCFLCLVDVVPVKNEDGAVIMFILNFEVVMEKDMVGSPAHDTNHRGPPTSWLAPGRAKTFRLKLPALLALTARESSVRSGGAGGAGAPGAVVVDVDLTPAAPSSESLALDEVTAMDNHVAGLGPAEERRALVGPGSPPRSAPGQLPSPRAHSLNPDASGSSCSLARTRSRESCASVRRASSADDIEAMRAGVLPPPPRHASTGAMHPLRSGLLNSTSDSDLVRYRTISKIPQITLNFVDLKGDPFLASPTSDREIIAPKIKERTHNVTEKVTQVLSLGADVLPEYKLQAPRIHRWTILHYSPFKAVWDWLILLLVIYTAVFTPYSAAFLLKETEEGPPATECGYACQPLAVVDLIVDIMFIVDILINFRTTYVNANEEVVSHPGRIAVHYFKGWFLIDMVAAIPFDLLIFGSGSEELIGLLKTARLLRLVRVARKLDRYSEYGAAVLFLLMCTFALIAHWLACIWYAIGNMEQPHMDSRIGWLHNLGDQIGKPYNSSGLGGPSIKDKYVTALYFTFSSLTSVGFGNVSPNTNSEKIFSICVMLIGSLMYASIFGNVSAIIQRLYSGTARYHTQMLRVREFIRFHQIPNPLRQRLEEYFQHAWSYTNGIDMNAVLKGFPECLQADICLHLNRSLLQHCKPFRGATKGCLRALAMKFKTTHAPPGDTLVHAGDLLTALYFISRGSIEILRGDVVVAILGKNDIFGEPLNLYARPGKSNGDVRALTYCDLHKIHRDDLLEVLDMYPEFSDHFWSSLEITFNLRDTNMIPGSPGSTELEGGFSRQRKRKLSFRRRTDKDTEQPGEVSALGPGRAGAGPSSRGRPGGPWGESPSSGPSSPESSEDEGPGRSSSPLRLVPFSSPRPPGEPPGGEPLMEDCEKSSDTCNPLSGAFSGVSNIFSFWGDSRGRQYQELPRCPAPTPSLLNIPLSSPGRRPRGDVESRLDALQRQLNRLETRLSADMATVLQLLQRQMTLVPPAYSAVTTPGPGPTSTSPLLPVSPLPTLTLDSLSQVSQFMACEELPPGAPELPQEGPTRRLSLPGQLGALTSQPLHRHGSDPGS

| SMILES | hERG current change (%, negative = inhibition) at 10uM [%] |
| --- | --- |
| Clc1ccc(C2[C@H]3CN(CC4CCCCC4)[C@H](c4ccccc4)C34CC2(c2cccnc2)C4)cn1 (stereo partly drawn) | -26.1 |
| Fc1cccc(CN2CCN(c3nc4nonc4nc3NC3CC3)CC2)c1 | -10.3 |
| Br.CCn1c(=N)n(CC(=O)c2cccc([N+](=O)[O-])c2)c2ccccc21 | 12.1 |
| O=C(Nc1ccccn1)c1cc(-c2cccc(Cl)c2)nc2ccccc12 | 13.3 |
| Cc1nn(C)c(C)c1S(=O)(=O)N(CC(=O)NCCCN1CCC(C)CC1)c1ccc(C(C)C)cc1 | -64.7 |
| C=C1c2cc(CC)ccc2NC(=O)N1c1ccc(C)cc1 | 8.71 |
| COc1ccc(CNCc2ccc3ccccc3c2)c(OC)c1.O=C(O)C(=O)O | -68.3 |
| O=C(COc1ccc(Cl)cc1)N1CCN(c2ncccn2)CC1 | -9.42 |
| O=C(NC(=S)Nc1ccccc1N1CCCCC1)c1ccc(-c2cccc([N+](=O)[O-])c2)o1 | 4.88 |
| NC(=O)C1(N2CCCCC2)CCN(CC(=O)Nc2ccc(Oc3ccccc3)cc2)CC1 | -67.8 |
| CC(O)c1nc2ccccc2n1CC(=O)Nc1ccc2c(c1)OCCO2 (stereo not drawn) | -4.28 |
| O=C(Nc1ccncc1)c1cc2ccccc2cc1O | 5.89 |
| COc1ccc(CCC(C)Nc2ccc(F)cc2)cc1 (stereo not drawn) | -3.78 |
| CCc1ccc(CN(C)C(=O)CCc2nnc(CCc3ccccc3OC)o2)nc1 | -1.47 |
| CN(C(=O)CSc1ncc(C(F)(F)F)cc1Cl)c1c(N)n(Cc2ccccc2)c(=O)[nH]c1=O | 8.25 |
| N=c1c(C(=O)NC2CCCC2)cc2c(=O)n3ccccc3nc2n1CCCN1CCOCC1 | -78.2 |
| CC(C)N(C(=O)COC(=O)CNC(=O)c1ccc(Br)cc1)c1ccccc1 | -15.5 |
| CC(=O)c1ccc(NC(=O)C2CCCN2S(=O)(=O)c2cccc3cccnc23)cc1 (stereo not drawn) | 7.11 |
| O=C(CCCN1C(=O)/C(=C/c2cccc(Br)c2)SC1=S)NCCCN1CCOCC1 | -18.1 |
| COc1ccccc1N1CCN(C(=O)c2ccc(-c3ccccc3)cc2)CC1 | -5.25 |
| O=[N+]([O-])c1cc(Cl)ccc1N1CCCC1 | 5.05 |
| O=C(CSc1ncnc2sccc12)Nc1ccccc1 | 21.2 |
| CCOC(=O)CCC(=O)c1c(C)oc2ccc(OC)cc12 | -57.2 |

| SMILES | hERG current change (%, negative = inhibition) at 10uM [%] |
| --- | --- |
| COC(=O)c1sccc1NC(=S)N1CCCC(C)C1 (stereo not drawn) | 14.6 |
| CN(C)S(=O)(=O)Nc1ccccn1 | 16.5 |
| O=C(c1ccc(OC2CCN(C/C=C/c3ccccc3)CC2)cc1)N1CCCCC1 | -53.1 |
| O=C1CCN(Cc2ccc(Br)cc2)CCN1[C@H](CO)Cc1ccccc1 | -10.4 |
| CC(Cc1ccccc1Sc1ccccc1)N(C)C.O=C(O)/C=C\C(=O)O (stereo not drawn) | -69.5 |
| CCOC(=O)c1c(S(=O)(=O)N2c3ccccc3CC2C)c(C)n(C)c1C (stereo not drawn) | 13.1 |
| CCOc1ccccc1C(=O)Nc1ccc2nc(N3CCN(c4ncccn4)CC3)cc(C)c2c1 | -8.08 |
| CN(C(=O)c1ccno1)c1nnc(-c2cnccn2)s1 | 6.99 |
| CCc1cccc(NC(=O)CCc2c(C)nn(-c3ccc(N4CCCCC4)nn3)c2C)c1 | -19 |
| Cc1c(CN2CCN(CC(C)(C)C)C(CCO)C2)[nH]c2ccccc12 (stereo not drawn) | 12.2 |
| Cc1cc(=O)oc(C)c1C(=O)OCC(=O)c1ccccc1 | -5.02 |
| COc1ccc(Nc2nc(N)nc(COc3ccc(OC)cc3)n2)cc1 | 4.75 |
| CC(=O)N1CCN(c2ccc(NC(=O)c3ccc(F)cc3)cc2)CC1 | -57.7 |
| Cc1ccc(/C=C/C(=O)Nc2nnc(SCc3ccc(C#N)cc3)s2)o1 | -11 |
| COc1ccc(C)cc1S(=O)(=O)Nc1ccc(F)cc1 | -1.24 |
| Cc1c(N=Cc2c(O)n(Cc3ccc(F)cc3)c(=O)[nH]c2=O)c(=O)n(-c2ccccc2)n1C | -26 |
| Cc1nnc(SCC(=O)N2c3ccccc3CC2C)s1 (stereo not drawn) | -54.2 |
| COc1ccc(OCC(=O)N2CCN(C/C=C/c3ccccc3)CC2)cc1 | -58.8 |
| O=C(Cc1ccccc1)N1CCN(C/C=C/c2ccccc2)CC1 | -19.5 |
| CCOc1ccc2c(c1)sc1nc(C(=O)OC)cc(=O)n12 | -12.9 |
| COc1cccc(C2NC(=O)NC(C)=C2C(=O)Nc2ccc(C)cc2)c1OC (stereo not drawn) | -6.16 |
| COc1ccc(C(C#N)C2(C)OCCO2)cc1OC (stereo not drawn) | -4.08 |
| O=C(NCCc1c[nH]c2ccccc12)/C(=C\c1cccnc1)NC(=O)c1ccco1 | -65.1 |

| SMILES | hERG current change (%, negative = inhibition) at 10uM [%] |
| --- | --- |
| c1ccc(CN2CCC(Nc3nc(-c4cccnc4)nc4ccccc34)CC2)cc1 | -80.5 |
| CCn1cc(C(=O)NCCCN2CC(C)CC(C)C2)c(=O)c2cc(S(=O)(=O)N(C)C3CCCCC3)ccc21 (stereo not drawn) | -84.3 |
| O=C(c1cc(Cl)ccc1Cl)N1CCN(Cc2ccccc2)CC1 | 5.54 |
| CCOc1ccc(/C=C(\C#N)C(=O)NCC2CCCO2)cc1OCC (stereo not drawn) | -5.95 |
| COc1ccc(C(=O)NNC(=O)CN2CCC(n3nnc4cc(F)ccc43)CC2)cc1 | -18.4 |
| COc1ccc(C(=O)N2CCN(c3ccc([N+](=O)[O-])c(NCCc4ccc(OC)c(OC)c4)c3)CC2)cc1 | 4.2 |
| C[C@@H]1CC[C@@]23COC(=O)C2=CCC[C@@H]3[C@@]1(C)CC/C(=C/CO)CO | -6.27 |
| COc1ccccc1/C=C(/NC(=O)c1ccccc1)C(=O)NCCCn1ccnc1 | 2.6 |
| CCOC(=O)c1c(CN2CCOCC2)n(-c2ccccc2)c2cc(Br)c(O)cc12.Cl | -7.35 |
| O=C(/C=C/c1ccco1)N/C(=C\c1ccccc1)C(=O)NCCc1nc2ccccc2[nH]1 | -46.3 |
| CC1=NN(C(=O)c2nn(C)cc2Br)C(O)(C(F)(F)F)C1 (stereo not drawn) | 10.3 |
| COc1cc(-c2nc(CCNC(=O)c3ccco3)cs2)cc(OC)c1OC | -24.7 |
| Cc1c(C=O)c2ccccc2n1Cc1ccccc1 | -2.16 |
| O=C(O)C(=O)O.OC(COCc1cccs1)CN1CCN(c2cccc(Cl)c2)CC1 (stereo not drawn) | -63.8 |
| CCN(CC)S(=O)(=O)c1ccc(Cl)c(C(=O)NCc2ccccc2Cl)c1 | -24.7 |
| OCC1CCCN(C(=S)NCCc2ccccc2)C1 (stereo not drawn) | 0.885 |
| COc1ccc(C(=O)Nc2cc(Cl)ccc2Cl)c(OC)n1 | -5.79 |
| CCOC(=O)C1(Cc2ccccc2C(F)(F)F)CCN(CC(O)CO)CC1 (stereo not drawn) | -3.71 |
| Cn1c(CNc2ccccn2)c(C#N)c2ccccc21 | -6.94 |
| Cc1ncc(CN2CCCC(C(=O)Nc3ccc(-n4ccnc4C)cc3)C2)cn1 (stereo not drawn) | 12.8 |
| COc1cccc(C2NC(CC(C)C)(C(=O)O)C3C(=O)N(Cc4ccccc4)C(=O)C23)c1O (stereo not drawn) | 10.2 |
| O=C(COC(=O)Cn1cnc2ccccc21)Nc1cc(S(=O)(=O)N2CCOCC2)ccc1Cl | -0.439 |
| CN(C)CCCN(Cc1cc2cc3c(cc2[nH]c1=O)OCO3)C(=S)NCc1ccco1 | -19.2 |

| SMILES | hERG current change (%, negative = inhibition) at 10uM [%] |
| --- | --- |
| O=C(c1ccco1)N1CCN(Cc2c(Cl)cccc2Cl)CC1 | -8.42 |
| COc1ccc(-c2csc(NC(=O)C3CCN(C(=O)c4ccc(F)cc4)CC3)n2)cc1OC | -13.8 |
| COc1cccc(CNC(=O)CCC2CCCN(C(=O)c3cc(C)on3)C2)c1 (stereo not drawn) | 5.3 |
| CCOC(=O)c1oc2ccccc2c1NC(=O)c1ccc(Cl)s1 | 11.7 |
| CN(CC(=O)Nc1ccncc1)S(=O)(=O)c1ccc(Cl)cc1 | -5.97 |
| Cc1nc([N+](=O)[O-])c(SCC(N)=O)n1Cc1ccccc1 | 27.8 |
| O=c1c2c3nc4ccccc4nc3n(/N=C/c3ccccn3)c2ncn1-c1ccccc1 | 19.8 |
| CN(CC(=O)Nc1ccc(F)cc1)C(=O)COc1ncnc2ccccc12 | -19.3 |
| COc1ccc(CCC(=O)N2CCN(c3ccc([N+](=O)[O-])cc3)CC2)cc1OC | -81.5 |
| CSCCC(NC(=O)C12CC3CC(CC(C3)C1)C2)C(=O)OCC(=O)c1ccccc1 (stereo not drawn) | 12.7 |
| CC(=O)N1CCN(C(=O)COC(=O)COc2ccc(C#N)cc2)CC1 | 4.54 |
| COCC(=O)Nc1cc(C(=O)Nc2ccccc2C)ccc1Cl | -3.92 |
| COc1ccc(CN2CC(C(N)=O)Oc3ccccc32)cc1F (stereo not drawn) | 3.16 |
| Clc1cccc(OCCCN2CCCC2)c1Cl | -55.5 |
| O=C(COC(=O)c1ccccc1F)NC(=O)NC1CCCC1 | 1.24 |
| O=C(c1ccco1)N1CCN(C(=O)c2ccc(COc3ccc(Cl)cc3Cl)o2)CC1 | -70.4 |
| COc1ccc(Oc2nccc(OC)c2C#N)cc1 | -0.188 |
| COc1cccc(CCN2CCC(CNS(=O)(=O)c3cc(-c4cc(C)no4)ccc3OC)CC2)c1 | -74.9 |
| CCCc1nc(C)c2c(=O)[nH]c(-c3cc(S(=O)(=O)N4CCN(CC)CC4)ccc3OCC)nn12.O=C(O)CC(O)(CC(=O)O)C(=O)O | 0.215 |
| Cc1cc(N2CCCC2)n2nc(C)nc2n1 | -11.8 |
| CC1CCN(CCOc2ccccc2-c2ccccc2)CC1.O=C(O)C(=O)O | -58.6 |
